{"source": "PubChem BioAssay AID504834", "about": "(National Center for Advancing Translational Sciences (NCATS), 2011)", "note": "The whole screen tested about 320,000 compounds, of which about 22,000 (6.9%) were called active. Not shown: some 27% with an inconclusive outcome. Calls follow the shape of the dose curve; as a rule, active = well fitted inhibition curve with a large enough effect; inconclusive = small, poorly fitted or top-dose-only effect, or another doubt; inactive = no such curve, though single readings can be large or run the other way. The entries come from a sample that favours actives as a whole. Entries that show only a call come without a potency. Potency is read from the fitted curve at half-maximal effect."}
{"experiment": "Primary qHTS for delayed death inhibitors of the malarial parasite plastid, 96 hour incubation", "details": "P. falciparum luciferase reporter growth; series mostly up to 28.7 µM", "summary_of_the_method": "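P. falciparum expressing integrated firefly luciferase grown in erythrocytes (2% hematocrit, 0.05% parasitemia final) with compounds for 96 hours at 37 C, 5% CO2. Growth inhibition read as loss of luminescence after adding luciferase detection reagent.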"}
{"smiles": "Cc1ccc(NC(=O)CCCNC(=O)c2ccc(Cl)cc2)cc1S(=O)(=O)N1CCOCC1", "Potency": "inactive"}
{"smiles": "Cc1ccc(N(C(=O)CNC(=O)c2ccco2)C(C(=O)NC2CCCC2)c2ccncc2)cc1", "note": "(stereo unspecified)", "Potency": "inactive"}
{"smiles": "O=C(NCC(=O)N1CCCC(C(F)(F)F)C1)c1ccccc1F", "note": "(stereo unspecified)", "Potency": "inactive"}
{"smiles": "CC(C)[C@H](NC(=O)N1CCn2c1nc1ccccc12)C(=O)NC1CC1", "Potency": "inactive"}
{"smiles": "Cn1c(=O)c2c(nc(SCC(=O)Nc3ccccc3N3CCCCC3)n2C)n(C)c1=O", "Potency": "inactive"}
{"smiles": "Cc1ccc(S(=O)(=O)N[C@@H](Cc2ccccc2)C(=O)N2CCC(C(=O)N[C@H](C(=O)O)C(C)O)CC2)cc1", "note": "(stereo partly specified)", "Potency": "inactive"}
{"smiles": "CCOC(=O)C(C)n1cnc2scc(-c3ccc(C)c(C)c3)c2c1=O", "note": "(stereo unspecified)", "Potency": "inactive"}
{"smiles": "CCCC(O)(c1ccc(OC)cc1)C(CN(C)C)c1ccccc1", "note": "(stereo unspecified)", "Potency": "14.7 µM (active)"}
{"smiles": "CC(=O)Nc1ccc(/C=C/C(=O)c2ccccc2)cc1", "Potency": "inactive"}
{"smiles": "COc1cc(C(C(=O)NC2CCCC2)N(C(=O)c2ccco2)c2ccccc2C(C)=O)cc(OC)c1OC", "note": "(stereo unspecified)", "Potency": "inactive"}
{"smiles": "FC(F)(F)Oc1ccc(-c2cn3cccnc3n2)cc1", "Potency": "inactive"}
{"smiles": "O=C(COc1ccc2c(c1)CCC2)N1CCN(c2ccc(F)cc2)CC1", "Potency": "inactive"}
{"smiles": "O=S1(=O)CCN(Cc2ccccc2Cl)CC1", "Potency": "inactive"}
{"smiles": "CNS(=O)(=O)c1cnccc1N1CCN(c2cccc(C)c2)CC1", "Potency": "10.4 µM (active)"}
{"smiles": "COc1cccc(NC(=O)N2CCC(NC(=O)C(Cc3cccc(C)c3)NC(C)=O)CC2)c1", "note": "(stereo unspecified)", "Potency": "inactive"}
{"smiles": "Cc1cc(S(=O)(=O)N2CCOCC2)ccc1OCC(=O)N1CCOCC1", "Potency": "inactive"}
{"smiles": "CCOC(=O)N1CCN(c2c(NCCN3CCN(c4ccccc4F)CC3)c(=O)c2=O)CC1", "Potency": "inactive"}
{"smiles": "CCc1c(C)c2ccc(OC3CCCCC3=O)cc2oc1=O", "note": "(stereo unspecified)", "Potency": "inactive"}
{"smiles": "O=c1cc(CN2CCN(S(=O)(=O)/C=C/c3ccccc3)CC2)c2ccc(O)cc2o1", "Potency": "11.7 µM (active)"}
{"smiles": "CSc1c(SCc2ccccc2)cnn(Cc2ccccc2)c1=O", "Potency": "9.28 µM (active)"}
{"smiles": "O=C(O)CCCN1C(=O)C2C3c4ccccc4C(c4ccccc43)[C@@H]2C1=O", "note": "(stereo partly specified)", "Potency": "inactive"}
{"smiles": "CCS(=O)(=O)Nc1cc(C(=O)OC)ccc1C(=O)OC", "Potency": "10.4 µM (active)"}
{"smiles": "Cc1ccc(-c2nc3ccccc3[nH]c2=O)cc1", "Potency": "inactive"}
{"smiles": "COC(=O)c1c(C)oc(C)c1S(=O)(=O)NCc1ccc(Cl)cc1", "Potency": "inactive"}
{"smiles": "O=C1NCC(=O)N(Cc2ccccc2)/C1=C/c1ccccc1", "Potency": "inactive"}
{"smiles": "CC1C(=O)N2CCCc3cc(S(=O)(=O)NCc4ccc(F)cc4)cc1c32", "note": "(stereo unspecified)", "Potency": "inactive"}
{"smiles": "CNS(=O)(=O)c1cccc(C(=O)NC2CCCc3ccccc32)c1", "note": "(stereo unspecified)", "Potency": "inactive"}
{"smiles": "COc1ccc(-c2ocnc2C(=O)Nc2ccc3c(c2)CCC3)cc1", "Potency": "inactive"}
{"smiles": "Cn1c(SCC(=O)Nc2ccc(Cl)cc2)nc(O)cc1=O", "Potency": "inactive"}
{"smiles": "Cc1ccc(S(=O)(=O)NCCC(=O)NC2CCN(Cc3ccccc3)CC2)cc1", "Potency": "inactive"}
{"smiles": "COC(=O)[C@H](Cc1ccccc1)NC(=O)Nc1ccc(OC)cc1", "Potency": "inactive"}
{"smiles": "CC(=O)N1CCc2cc(S(=O)(=O)Nc3ccccc3N3CCN(C)CC3)ccc21", "Potency": "inactive"}
{"smiles": "Cn1c2c(c(=O)n(C)c1=O)C(c1cccc([N+](=O)[O-])c1)Nc1ccccc1O2", "note": "(stereo unspecified)", "Potency": "inactive"}
{"smiles": "O=C(O)CCCn1cc(NC(=O)COc2cccc(Cl)c2)cn1", "Potency": "14.7 µM (active)"}
{"smiles": "CC(=O)Nc1ccc(NC(=O)c2ccc3c(c2)C(=O)N(c2ccccc2C)C3=O)cc1", "Potency": "inactive"}
{"smiles": "CCOC(=O)C1=C(O)/C(=C/c2cc(C)n(-c3ccccc3)c2C)N=C1C", "Potency": "0.657 µM (active)"}
{"smiles": "Cc1c(C=O)c2ccccc2n1CCOc1ccccc1", "Potency": "inactive"}
{"smiles": "CCOc1ccc(NC(=S)N2CCC(N(C)CC3CCCO3)CC2)cc1", "note": "(stereo unspecified)", "Potency": "11.7 µM (active)"}
{"smiles": "Cc1cccc(NC(=O)c2cc([N+](=O)[O-])ccc2N2CCN(C)CC2)c1", "Potency": "inactive"}
{"smiles": "Cc1nc2ccccc2c(=O)n1NC(=O)c1ccccc1", "Potency": "inactive"}
{"smiles": "Fc1ccc(/C=N/n2c(COc3ccccc3)n[nH]c2=S)cc1", "Potency": "inactive"}
{"smiles": "CC1CN(C2CCCCC2)c2nc3c(c(=O)n(C)c(=O)n3C)n2C1", "note": "(stereo unspecified)", "Potency": "inactive"}
{"smiles": "CC(C)=CCCC(C)CN1CCC(n2nccc2NC(=O)c2ccccc2)CC1", "note": "(stereo unspecified)", "Potency": "14.7 µM (active)"}
{"smiles": "Cc1ccc(S(=O)(=O)N2CCOCC2)cc1C(=O)Nc1ccccc1N1CCCC1", "Potency": "inactive"}
{"smiles": "Cc1ccc(NS(=O)(=O)c2ccc3c(c2)NC(=O)CO3)cc1", "Potency": "inactive"}
{"smiles": "Cc1[nH]n(C(N)=S)c(=O)c1N=Nc1ccc(Cl)cc1Cl", "Potency": "inactive"}
{"smiles": "COc1cc(C(=O)Nc2ncccc2C)ccc1OCC(=O)N1CCOCC1", "Potency": "inactive"}
{"smiles": "C#CCOCCOCCOCCNc1nc(N2CCN(C(=O)[C@H](CCC(=O)O)n3cc(C(N)CO)nn3)CC2)nc(N2CCN(C(=O)[C@H](CCCCN)n3cc(C(N)CC(C)C)nn3)CC2)n1", "note": "(stereo partly specified)", "Potency": "inactive"}
{"smiles": "NC(=O)COC(=O)/C=C/c1ccc2ccccc2n1", "Potency": "inactive"}
{"smiles": "COc1cccc(-c2nn(C)c3sc(C(=O)N4CCN(c5ccccc5)CC4)cc23)c1", "Potency": "inactive"}
{"smiles": "CCOC(=O)[C@H]1[C@H]2COc3cc(OC)ccc3[C@@H]2N2C(=O)N(c3ccc(Br)cc3)C(=O)[C@@]12C", "Potency": "11.7 µM (active)"}
{"smiles": "CC1CCN(C(=O)Cn2nnnc2CN2CCOCC2)CC1", "Potency": "inactive"}
{"smiles": "Cc1ccc(S(=O)(=O)CC(=O)Nc2nnc(C)s2)cc1", "Potency": "inactive"}
{"smiles": "COc1cccc(NC(=O)CSc2nccn(-c3ccc4c(c3)OCCO4)c2=O)c1", "Potency": "inactive"}
{"smiles": "CC1(C)CC(=O)C2=C(C1)Nc1cc(C(=O)c3ccccc3)ccc1NC2c1ccccn1", "note": "(stereo unspecified)", "Potency": "inactive"}
{"smiles": "CC(C)(C)OC(=O)N/N=C/c1cn(-c2ccccc2)nc1-c1cccnc1", "Potency": "2.33 µM (active)"}
{"smiles": "CCOC(=O)C1CCN(c2ncnc3c2oc2ccc(Br)cc23)CC1", "Potency": "13.1 µM (active)"}
{"smiles": "COCCCNC(=O)CN1C(=O)CSc2ccc(S(=O)(=O)N3CCOCC3)cc21", "Potency": "inactive"}
{"smiles": "NC(=O)NC(CC(=O)NNC(=O)c1ccccn1)c1ccc(Cl)cc1", "note": "(stereo unspecified)", "Potency": "inactive"}
{"smiles": "CC(C)Cn1c(CN(Cc2ccccc2)Cc2ccccc2)nc2c1c(=O)n(C)c(=O)n2C", "Potency": "inactive"}
{"smiles": "Cc1nc2ccccc2c(=O)n1Cc1ccc([N+](=O)[O-])cc1", "Potency": "inactive"}
{"smiles": "Cc1cc(C)c2c(-n3cccc3)c(NC(=O)OCc3ccccc3)sc2n1", "Potency": "13.1 µM (active)"}
{"smiles": "Cc1cc(C)c(C#N)c(Nc2cccc(Br)c2)n1", "Potency": "inactive"}
{"smiles": "COC(=O)c1sccc1NC(=O)c1ccc(Cl)cc1", "Potency": "inactive"}
{"smiles": "O=C(NC1CCN(C(=S)NCc2ccco2)CC1)c1ccc(F)cc1", "Potency": "2.94 µM (active)"}
{"smiles": "CCCCNC(=O)c1onc(CSc2cccc(OC)c2)c1C(=O)O", "Potency": "inactive"}
{"smiles": "Cc1ccc(-n2c(C)cc(/C=C(\\C#N)C(=O)NCC3CCCO3)c2C)cc1", "note": "(stereo unspecified)", "Potency": "5.86 µM (active)"}
{"smiles": "Cc1cccc(NC(=O)c2nnn(-c3cccc(C(F)(F)F)c3)c2N)c1", "Potency": "5.86 µM (active)"}
{"smiles": "Cc1cccc(N(C(=O)Cn2nnc(-c3ccc(C)o3)n2)C(C(=O)NC2CCCC2)c2ccncc2)c1", "note": "(stereo unspecified)", "Potency": "inactive"}
{"smiles": "Cc1ccc2[nH]c3c(=O)n(Cc4ccccn4)cnc3c2c1", "Potency": "inactive"}
{"smiles": "COC(=O)c1sc(NC(=O)COC(=O)C2CCC2)c(C(=O)OC)c1C", "Potency": "inactive"}
{"smiles": "CSc1nc2ccccc2c(=O)n1Cc1ccc(F)cc1", "Potency": "inactive"}
{"smiles": "CCc1ccc(C(=O)NC(=S)Nc2ccccc2N2CCOCC2)cc1", "Potency": "inactive"}
{"smiles": "CCCCn1c(N)c(N(CCOC)C(=O)c2oc3ccc(OC)cc3c2C)c(=O)[nH]c1=O", "Potency": "inactive"}
{"smiles": "Cc1ccc2c(c1)N(CC(=O)NCC1CCCO1)C(=O)CO2", "note": "(stereo unspecified)", "Potency": "7.38 µM (active)"}
{"smiles": "O=C(COC(=O)c1ccc([N+](=O)[O-])cc1Cl)NC(=O)c1ccccc1", "Potency": "inactive"}
{"smiles": "O=C(Nc1ccc(O)cc1)c1ccc(NC(=O)c2ccco2)cc1", "Potency": "inactive"}
{"smiles": "Nc1ccn(CC(=O)N2CCN(c3ccccn3)CC2)c(=O)n1", "Potency": "inactive"}
{"smiles": "O=C(Nc1ccc2oc(-c3ccc4ccccc4c3)nc2c1)c1cccs1", "Potency": "4.65 µM (active)"}
{"smiles": "CCOC(=O)c1sc(NC(=O)C2CSC3(C)CCC(=O)N23)nc1C", "note": "(stereo unspecified)", "Potency": "inactive"}
{"smiles": "COc1ccc(CC(=O)N/N=C/c2cc([N+](=O)[O-])cc(Br)c2O)cc1", "Potency": "inactive"}
{"smiles": "CCN(CC(=O)Nc1cc(Cl)ccc1C)C(=O)Cn1c(=O)cnc2ccccc21", "Potency": "inactive"}
{"smiles": "O=C(CSc1nnc(-c2ccccc2O)o1)NC1CCCCC1", "Potency": "inactive"}
{"smiles": "O=c1ccc2cc(S(=O)(=O)Nc3ccccc3F)ccc2o1", "Potency": "inactive"}
{"smiles": "Cc1cc(C(=O)COC(=O)c2cccs2)c(C)n1-c1c(C)n(C)n(-c2ccccc2)c1=O", "Potency": "inactive"}
{"smiles": "COc1ccc(OC)c(C(=O)NC(CC(N)=O)c2ccc(N3CCC(N4CCCCC4)CC3)c([N+](=O)[O-])c2)c1", "note": "(stereo unspecified)", "Potency": "inactive"}
{"smiles": "CCC(=O)c1cc(F)ccc1OCC(=O)Nc1ccc2c(c1)OCCO2", "Potency": "inactive"}
{"smiles": "Oc1ccc(Br)cc1/C=N/Nc1ccccn1", "Potency": "inactive"}
{"smiles": "O=C(NCc1ccccc1Cl)C1CCN(S(=O)(=O)N2CCOCC2)CC1", "Potency": "inactive"}
{"smiles": "NS(=O)(=O)c1ccc(CNC(=O)c2cnccn2)cc1", "Potency": "inactive"}
{"smiles": "O=C(c1cccc(S(=O)(=O)N2CCOCC2)c1)N1CCOCC1", "Potency": "inactive"}
{"smiles": "COCCN1C(=O)C(=O)/C(=C(/O)c2ccc(S(=O)(=O)N3CCOCC3)cc2)C1c1ccc(O)c(OC)c1", "note": "(stereo unspecified)", "Potency": "inactive"}
{"smiles": "CC(C)(C)SCCSC1=CC(=O)CC(c2ccccc2)C1", "note": "(stereo unspecified)", "Potency": "inactive"}
{"smiles": "O=C(c1cc2nc(-c3ccccc3)cc(-c3ccccc3)n2n1)N1CCC2(CC1)OCCO2", "Potency": "inactive"}
{"smiles": "O=C1C2CCCN2C(=O)N1CCCCN1CCN(c2cccc(C(F)(F)F)c2)CC1", "note": "(stereo unspecified)", "Potency": "13.1 µM (active)"}
{"smiles": "O=C(N/C(=C\\c1ccc(O)cc1)C(=O)N1CCCCC1)c1ccccc1", "Potency": "inactive"}
{"smiles": "CSc1nccc(NC(=O)c2ccc(C(C)(C)C)cc2)n1", "Potency": "inactive"}
{"smiles": "CC1CCN(S(=O)(=O)c2ccc(NC(=O)C3CC(=O)N(c4ccccc4)C3)cc2)CC1", "note": "(stereo unspecified)", "Potency": "inactive"}
{"smiles": "Cc1cc(C(=O)N/N=C/c2ccccn2)c2ccccc2n1", "Potency": "inactive"}
{"smiles": "Cc1ccccc1-n1nc(C)c2cc(C(=O)NC3CC3)sc21", "Potency": "5.22 µM (active)"}
{"smiles": "Cc1cccc(NC(=O)c2cccc(C(=O)Nc3cccc(C)c3C)n2)c1C", "Potency": "inactive"}
